Each structure is given as a SMILES string. The campaign covered roughly 220,000 compounds. About 910 (0.41%) were called active. Only a selection was taken, and actives are over-represented in it overall. Potency and affinity values are given separately. Values without a mark were called inactive.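 How the source made its calls: active means primary inhibition above the hit cutoff, then over 50% inhibition at one or more dose response concentrations (cut at about 23% in these data, passing the limit was not always enough); inconclusive means conflicting primary data, or primary hits not chosen for dose response; inactive means low primary inhibition, or under 50% at every dose.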

This assay has as its target Aminopeptidase N (Plasmodium falciparum (isolate 3D7)) (UniProt O96935). As to the kind of experiment: malaria alanyl aminopeptidase activity blockers – biochemical, fluorogenic H-Leu-NHMec substrate, 1536-well (AID 1445).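 Further: plate controls were DMSO full reaction for no effect and no enzyme background for full effect.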 To be noted: recombinant M1AAP, H-Leu-NHMec fluorogenic kinetic assay.
Where [1] appears, read: at 30 µM, active compounds read high unless noted.

Chain of Aminopeptidase N (Plasmodium falciparum (isolate 3D7)) (O96935 whole entry, looked up): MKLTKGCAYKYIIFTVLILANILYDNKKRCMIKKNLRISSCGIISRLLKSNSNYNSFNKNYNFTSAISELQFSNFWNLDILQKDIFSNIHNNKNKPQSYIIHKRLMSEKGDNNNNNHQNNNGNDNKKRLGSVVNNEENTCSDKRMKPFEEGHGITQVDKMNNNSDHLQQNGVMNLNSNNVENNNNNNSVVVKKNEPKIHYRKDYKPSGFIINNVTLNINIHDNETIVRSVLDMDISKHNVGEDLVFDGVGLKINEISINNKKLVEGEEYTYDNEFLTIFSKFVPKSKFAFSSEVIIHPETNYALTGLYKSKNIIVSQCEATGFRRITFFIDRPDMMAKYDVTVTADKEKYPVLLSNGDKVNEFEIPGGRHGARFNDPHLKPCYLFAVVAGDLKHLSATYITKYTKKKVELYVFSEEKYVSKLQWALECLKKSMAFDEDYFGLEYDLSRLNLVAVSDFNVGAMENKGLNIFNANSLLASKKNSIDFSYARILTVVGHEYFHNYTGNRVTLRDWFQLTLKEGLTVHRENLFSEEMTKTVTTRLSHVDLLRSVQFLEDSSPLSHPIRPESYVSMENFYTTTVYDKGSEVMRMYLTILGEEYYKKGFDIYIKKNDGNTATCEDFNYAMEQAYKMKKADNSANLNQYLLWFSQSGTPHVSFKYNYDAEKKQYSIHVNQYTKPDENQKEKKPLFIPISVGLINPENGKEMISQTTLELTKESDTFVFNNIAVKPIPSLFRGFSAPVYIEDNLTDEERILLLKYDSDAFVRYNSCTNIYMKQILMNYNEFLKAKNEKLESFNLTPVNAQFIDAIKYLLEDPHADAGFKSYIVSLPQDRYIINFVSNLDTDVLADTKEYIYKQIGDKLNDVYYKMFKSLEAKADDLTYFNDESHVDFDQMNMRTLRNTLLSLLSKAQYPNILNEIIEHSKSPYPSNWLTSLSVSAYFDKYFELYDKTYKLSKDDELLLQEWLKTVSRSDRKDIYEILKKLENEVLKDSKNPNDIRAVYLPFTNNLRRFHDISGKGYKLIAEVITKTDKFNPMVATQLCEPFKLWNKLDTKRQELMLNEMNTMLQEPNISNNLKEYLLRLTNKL

By inhibition is commonly meant the relative decrease from the control value, in per cent. With `COc1ccccc1N(C)S(=O)(=O)c1ccc(C(=O)OCC(=O)Nc2cc(C)on2)cc1`, under setting [1], the inhibition is -7.23%. On the same count and under the same terms, next, `O=C(NCc1ccc2c(c1)OCO2)C1CCCN1C(=O)Nc1ccccc1` (stereo unspecified): 11.3%. On the same count and under the same terms, to `NS(=O)(=O)c1ccc(NC(=S)NC(=O)/C=C/c2ccco2)cc1` belongs 22.5%; to `Cc1nc(NCc2ccco2)c2oc3ccccc3c2n1`, 25.6% (active). Still for that read-out and setting: next, `COc1ccc(NC(=O)c2oc3ccccc3c2NC(=O)c2ccc3c(c2)OCO3)cc1`: 2.18%.

In the case of `CC(C)Cn1c2c(c(O)c(C(=O)Nc3ncccc3O)c1=O)CCCC2`, the inhibition under setting [1] is 16.5%. `COc1cccc(C2c3c(-c4ccccc4)n[nH]c3C(=O)N2c2ccc(C(=O)O)cc2)c1` (stereo unspecified): the inhibition under setting [1] was 8%. Still for that read-out and setting: to `COc1ccc(/C=N/N2C(=O)CSC2=S)cc1` belongs 10.4%; to `O=c1c2ccccc2nc(SCc2cc(F)ccc2F)n1C1CCCC1`, 6.96%. On the same count and under the same terms, to `CCCn1c2c(c(O)c(C(=O)Nc3ncccc3C)c1=O)CCCC2` belongs 5.08%; to `COc1ccc(C(=O)/C=C/Nc2cccc(O)c2)cc1`, -6.48%. Still for that read-out and setting: to `Cc1ccc(/C=[N+](/C)[O-])cc1` belongs 5.58%. Regarding `Cc1cc(C)nc(N/N=C/c2ccccc2OCc2ccc(Br)cc2)n1`, under setting [1], the inhibition was 1.44%.

`O=C(O)COc1ccccc1/C=N/NC(=O)CSc1nnc(SCc2cccc3ccccc23)s1`: under setting [1], the inhibition is 11.9%. For `CCOc1cc(/C=N/NS(=O)(=O)c2ccccc2)ccc1OS(=O)(=O)c1ccc(C)cc1`, under setting [1], the inhibition is 14.5%. Take `CCC1CCc2[nH]nc(C(=O)O)c2C1` (stereo unspecified): the inhibition under setting [1] was 7.24%. Same read-out and setting: next, `CCOc1ccc(/C=C2/SC(=S)N(C(C(=O)O)c3ccccc3)C2=O)cc1OCC` (stereo unspecified): 12.1%; `O=C(CN1C(=O)C2C3C=CC(C3)C2C1=O)Nc1ccc(C(=O)O)cc1` (stereo unspecified): 14.6%; `CCOCCCn1c(=S)[nH]c2cc(C(=O)NCCCN(CC)CC)ccc2c1=O`: 12.3%.

Consider `CCn1c(COc2ccc(=O)n(-c3ccccc3)n2)nnc1SCc1ccccc1`, for which the inhibition under setting [1] was 1.85%. Take `CC(C)CC1=NN2C(=N)/C(=C\c3coc4ccccc4c3=O)C(=O)N=C2S1`: the inhibition under setting [1] was 58%. Same read-out and setting: to `O=C(Nc1ccccc1[N+](=O)[O-])c1cc2ccccc2nc1Cl` belongs 0.38%; to `O=C(NCc1ccccc1)C(c1ccc(F)cc1)N(Cc1ccc2c(c1)OCO2)C(=O)Cn1nnc(-c2cccs2)n1` (stereo unspecified), 1.31%. Still for that read-out and setting: to `O=C1CC(c2ccco2)CC(O)=C1C=Nc1cc(Cl)cc(Cl)c1` (stereo unspecified) belongs -0.66%; to `O=C(CSc1nnc(-c2ccc(Cl)cc2)n1Cc1ccco1)Nc1ccc2c(c1)OCCO2`, 6.61%. Same read-out and setting: to `Cn1cnnc1Sc1ccc(C(=O)OCC(=O)Nc2cc(Cl)cc(Cl)c2)cc1[N+](=O)[O-]` belongs 3.75%.

Consider `COc1ccc(C2c3c(noc3C)CC(C)(O)C2C(C)=O)cc1` (stereo unspecified), for which the inhibition under setting [1] was 0.23%. Regarding `CCOC(=O)c1cc(-c2cccc([N+](=O)[O-])c2)n[nH]1`, under setting [1], the inhibition was 0.83%. Same read-out and setting: next, `CN(C)c1ccc(CNn2cnnc2SCc2ccccc2F)cc1`: 3.42%; `Cc1c(NC(=O)c2ccc3c(c2)C(=O)N(Cc2ccco2)C3=O)cccc1C(=O)O`: 3.77%.

For the compound `CCOc1ccc(CCNC(=O)C2CCCN(c3nn4c(=O)cc(C)nc4s3)C2)cc1` (stereo unspecified), under setting [1], the inhibition is 1.13%. The same measure, in the same setting: next, `COCCNc1nnc(SCC(=O)Nc2cc(-c3ccccc3)nn2-c2ccccc2)s1`: 8.39%; `COc1cc(NC(=O)c2cccs2)c(OC)cc1NC(=O)CCC(=O)Nc1cccc2ncccc12`: 16.7%; `COc1ccc(NC(=O)Nc2ccccc2)cc1S(=O)(=O)N1CCCCC1`: -0.57%. On to `Cc1ccc(S(=O)(=O)Nc2ccc3oc(=O)sc3c2)c(C)c1`, for which, under setting [1], the inhibition is 21.7%.

As for `CCOC(=O)c1[nH]cnc1C(=O)Nc1ccccc1`, the inhibition under setting [1] is 19.7%. Same read-out and setting: to `COc1ccc(CN(C)CC(=O)Nc2ccccc2-c2ccccc2)c(OC)c1` belongs 6.36%; to `CCN(CC)C(=O)CSc1nc(O)c(Cc2ccccc2)c(=O)n1-c1ccc(C)cc1`, 4.4%. Same read-out and setting: next, `O=C(N/N=C/c1ccco1)c1ccn[nH]1`: 7.66%; `CCOC(=O)Cc1csc(NC(=O)CC(C)(C)CC(=O)O)n1`: -4.17%; `Cc1c(Cc2ccccc2)c(=O)oc2c(O)c(O)ccc12`: 17.1%. On to `CN(Cc1c(F)cccc1Cl)c1ccc(S(=O)(=O)N2CCOCC2)cn1`, for which the inhibition under setting [1] is -2.07%. Consider `CCNC(=S)N(CCc1ccc(S(N)(=O)=O)cc1)C1CC(=O)N(c2ccccc2)C1=O` (stereo unspecified), for which the inhibition under setting [1] was 2.82%. `COc1ccccc1NS(=O)(=O)c1cc(NC(=O)c2cccs2)ccc1N1CCOCC1`: the inhibition under setting [1] is 3.5%. On the same count and under the same terms, next, `COc1ccc(-c2nc3n(n2)C(c2ccccc2Cl)C(C(N)=O)=C(C)N3)cc1` (stereo unspecified): 9.41%; `CCOC(=O)Cc1cc(=O)n2[nH]c(C(C)(C)C)cc2n1`: 4.13%. Still for that read-out and setting: to `O=C(CN1CCOCC1)Nc1c(-c2ccccc2)c2cc(Br)ccc2[nH]c1=O` belongs 28.2% (active); to `COc1ccc2cc3cc(C(=O)NCC4COc5ccccc5O4)oc3nc2c1` (stereo unspecified), 3.66%; to `COc1ccc(-c2cc(-c3nnc(-c4ccncc4)o3)c3ccccc3n2)cc1`, 7.37%. Same read-out and setting: to `COc1ccc(C(=O)/C(C#N)=N/Nc2ccc([N+](=O)[O-])cc2)cc1` belongs 3.64%; to `CCC(C)(C)n1nnnc1C(c1ccc2ncccc2c1)N1CCCCCC1` (stereo unspecified), 4.86%.

Take `COc1cc(/C=C2/SC(=S)N(c3c(C)n(C)n(-c4ccccc4)c3=O)C2=O)ccc1O`: the inhibition under setting [1] was 11.3%. Still for that read-out and setting: next, `Cc1ccc(N2C(=O)CC(Sc3nc(-c4ccccc4)c4cc(Cl)ccc4n3)C2=O)c(C)c1` (stereo unspecified): 8.91%; `O=Cc1ccc(-c2ccc(F)cc2)o1`: 12.4%.

For the compound `CCCCC(CCC(=O)Nc1ccccc1C(=O)OCC)C(=O)O` (stereo unspecified), the inhibition under setting [1] was 0.91%. `CCN(CC)S(=O)(=O)c1ccc(C)c(NC(=O)c2cc(C)oc2C)c1`: the inhibition under setting [1] is 3.95%. On the same count and under the same terms, to `O=C(O)CCC(=O)N(Cc1ccco1)C1CC(=O)N(c2ccccc2)C1=O` (stereo unspecified) belongs 7.06%; to `CCOC(=O)N1CCN(c2c(NCc3ccccc3OC)c(=O)c2=O)CC1`, 1.73%; to `CCOC(=O)N1CCN(c2c(NCc3ccc(Cl)cc3)c(=O)c2=O)CC1`, 5.09%. On the same count and under the same terms, next, `COc1ccc(C(=O)N/N=C/c2cc3ccccc3[nH]c2=O)cc1`: 6.42%. As to `COc1cc2ccccc2cc1C(=O)NC(=S)Nc1cccc(C(=O)O)c1C`, the inhibition under setting [1] is 8.01%.

As for `COCCNC(=S)N1CCc2cc(OC)c(OC)cc2C1COc1ccc(C(C)C)cc1` (stereo unspecified), the inhibition under setting [1] is 15.1%. For the compound `O=C(Oc1c(CN2CCOCC2)cc(Cl)c2cccnc12)c1ccccc1`, under setting [1], the inhibition was 4.42%. Regarding `CN1CCN(Cc2cc(Cl)c3cccnc3c2OC(=O)c2cccs2)CC1`, under setting [1], the inhibition was -1.84%. Still for that read-out and setting: to `CCOC(=O)c1cc2c(=O)n3ccccc3nc2n(CCCOC)c1=NC(=O)c1ccncc1` belongs 10.7%.

For the compound `CCOC(=O)c1cc2c(=O)n3ccccc3nc2n(CCOC)c1=NC(=O)C(C)(C)C`, the inhibition under setting [1] was 16.9%. With `CCOC(=O)c1cc2c(=O)n3ccccc3nc2n(CCOC)c1=NC(=O)c1ccncc1`, the inhibition is 45.3% (active) (at 30 µM, active compounds read high) and 16.6% (at 100 µM (top of the series)).

Regarding `O=C(NCCc1ccccc1)C1CCN(c2nc3ccccc3o2)CC1`, the inhibition under setting [1] was 1.06%. Still for that read-out and setting: next, `O=S(=O)(c1ccc2c(c1)OCCO2)N1CCC(n2cnc3cc(F)ccc32)CC1`: 2.37%; `O=S(=O)(c1ccc2c(c1)OCCO2)N1CCC(n2nnc3cc(C(F)(F)F)ccc32)CC1`: -4.12%. The same measure, in the same setting: to `Cc1cc([N+](=O)[O-])ccc1NC(=S)NC(=O)C(c1ccccc1)c1ccccc1` belongs 9.66%; to `CNC(=O)Nc1cccc(-c2ccnc(C)n2)c1`, 0.72%; to `CCn1c(C(=O)N2CCC(C(=O)NCc3cccs3)CC2)cc2sccc21`, 18.2%. On the same count and under the same terms, next, `Cc1ccc(NC(=S)NC(=O)/C=C/c2ccco2)c(O)c1`: 10.8%; `CCOc1ccccc1OCC(=O)Nc1nnc(C)s1`: 0.54%; `CCCn1cc(S(=O)(=O)CC(=O)Nc2ccc(OC)cc2OC)c2ccccc21`: -0.94%.

As for `N#Cc1c(N)sc(=S)c2c1CCCC2`, the inhibition under setting [1] was 9.2%. Still for that read-out and setting: next, `COc1cc(NC(=O)c2cccs2)c(OC)cc1NC(=O)CCn1nnc2ccccc21`: 25% (active). As to `CCOC(=O)CSCc1nc(-c2ccc(Cl)cc2)oc1C`, the inhibition under setting [1] was -0.93%. In the case of `COc1ccc(-c2cc(=Nc3c(C)n(C)n(-c4ccccc4)c3=O)c3ccccc3o2)cc1`, the inhibition under setting [1] was 10.6%.

Turning to `CC(C)c1ccc2oc(-c3ccc(N)cc3)nc2c1`, the inhibition under setting [1] was 4.91%.

Turning to `O=C1NCCCC1C(=O)N/N=C/c1cccc(Cl)c1` (stereo unspecified), under setting [1], the inhibition is -7.25%. On the same count and under the same terms, next, `Cn1c(=O)n(-c2cccc(Cl)c2)c(=O)n1C`: 4.63%; `COc1cccc2[nH]c3c(=O)n(CCCN4CCOCC4)cnc3c12`: 4.76%.

In the case of `Cc1ccc(S(=O)(=O)Nc2ccccc2C(=O)OC(C)C(=O)Nc2ccc3ccccc3c2)cc1[N+](=O)[O-]` (stereo unspecified), the inhibition under setting [1] is -0.95%. Still for that read-out and setting: next, `COc1ccc(-c2cn(-c3cccc(C)c3)c(=O)[nH]2)cc1OC`: 0.73%; `Nc1cc(-c2cccc(F)c2)nn1S(=O)(=O)c1cccc2nsnc12`: 6.59%. On the same count and under the same terms, next, `COc1ccc(-c2[nH]c(-c3cccc(OC)c3)nc2SCC(=O)NCc2ccco2)cc1`: 25.2% (active). On to `CC(C)C(=O)NCCc1nc2ccccc2n1CCCOc1ccc(Cl)cc1`, for which the inhibition under setting [1] was 10.4%. The same measure, in the same setting: next, `COc1ccc(NC(=O)Nc2cccc(Cl)c2Cl)c(OC)n1`: 4.95%; `CC(NC(=O)CN(C1CCCCC1)S(C)(=O)=O)c1ccccc1` (stereo unspecified): 2.9%. Same read-out and setting: next, `NC(=O)c1cc2c3ccccc3ccn2c1-c1ccccc1`: 0.96%; `O=C(COC(=O)/C=C/c1ccc(S(=O)(=O)N2CCOCC2)cc1)NCc1ccccc1`: 7.02%. The same measure, in the same setting: to `Cc1ccc(S(=O)(=O)Oc2ccccc2/C=N/NC(=O)c2nn(C)cc2[N+](=O)[O-])cc1` belongs 9.1%; to `COCCNc1oc(-c2ccc(C)cc2)nc1C#N`, 19.1%.
